Some test systems named below: SR leukemia; RPMI-8226 leukemia; OVCAR-8 ovarian; OVCAR-5 ovarian; OVCAR-4 ovarian; SK-OV-3 ovarian; IGROV1 ovarian; OVCAR-3 ovarian; HS 578T breast; NCI/ADR-RES ovarian; T-47D breast; BT-549 breast; MDA-MB-435 melanoma; SW-620 colon; MCF7 breast; HCT-116 colon; HCC-2998 colon; KM12 colon; MDA-MB-468 breast.
Common to all, as to experiment: NCI-60 one-dose screen, 48 h (100 = growth as untreated, 0 = no growth, -100 = all killed)
Holding throughout (conditions): 10 µM

The panel holds about 83,000 compounds, 20% with a hit somewhere; the sample as a whole holds those more often.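 How to read the values: 0–100, growth inhibition (40 = 60% inhibited); 0, no net growth; -100 to 0, cell death (-40 = 40% of starting cells died; -100 = all dead).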 Unmarked numbers belong to inactive results. Active and inactive are the calls of the source. How the source made its calls: active means growth percent below 10; inactive means the rest.

For the compound `CC(C)C1=C[C@@]23CC[C@@H]4[C@](C)(CCC[C@]4(C)C(=O)NCc4ccccc4)[C@H]2C[C@@H]1[C@H]1C(=O)CCC(=O)[C@H]13`, the growth with SR leukemia was 44.4%; in the assay with RPMI-8226 leukemia, 40.4%; with OVCAR-8 ovarian, 75.1%; in the assay on OVCAR-5 ovarian, 83.8%; with OVCAR-4 ovarian it was 47.3%; in the assay with SK-OV-3 ovarian it was 105%. Also, the growth is 90.6% with IGROV1 ovarian; 86.9% with OVCAR-3 ovarian; 63.1% with HS 578T breast; 74% with NCI/ADR-RES ovarian; 51.8% with T-47D breast; 68.7% in the assay on BT-549 breast. The growth is 86% with MDA-MB-435 melanoma; 85.4% in the assay with SW-620 colon; 42.7% in the assay with MCF7 breast; 60.4% with HCT-116 colon; 90% in the assay with HCC-2998 colon; 84.6% with KM12 colon. In addition, the growth in the assay on MDA-MB-468 breast was 70.1%.
Turning to `Cc1ccn2c(C(=O)c3ccc(Br)cc3)cc(-c3cc(-c4ccc(N(C)C)cc4)c(C#N)c(N)n3)c2c1`, the growth with SR leukemia was 64.3%; in the assay on RPMI-8226 leukemia, 83.7%; in the assay with OVCAR-8 ovarian, 38.2%; in the assay on OVCAR-5 ovarian, 66%; in the assay with OVCAR-4 ovarian, 63.3%; in the assay with SK-OV-3 ovarian, 93.8%. Besides, the growth in the assay with IGROV1 ovarian was 76.6%; in the assay on OVCAR-3 ovarian, 50.2%; in the assay on HS 578T breast, 70.2%; in the assay with NCI/ADR-RES ovarian, 72%; in the assay with T-47D breast, 50.5%; in the assay on BT-549 breast, 61.9%. The growth in the assay with MDA-MB-435 melanoma was 65%; in the assay on SW-620 colon, 41.5%; with MCF7 breast it was 46.2%; in the assay on HCT-116 colon, 36.2%; in the assay with HCC-2998 colon it was 64.6%; with KM12 colon, 62.4%.
Regarding `COc1cc2c3c(n(CCCN4CCOCC4)c(=O)c2cc1OC)-c1nc2c(cc1C3=O)OCO2`, the growth is 12.5% in the assay with SR leukemia; 18.7% in the assay on RPMI-8226 leukemia; 30.3% in the assay with OVCAR-8 ovarian; 37.2% in the assay on OVCAR-5 ovarian; 6.71% (active) in the assay on OVCAR-4 ovarian; -4.15% (active) in the assay with SK-OV-3 ovarian. The growth was 36.7% with IGROV1 ovarian; 8.69% (active) with OVCAR-3 ovarian; 71.6% with HS 578T breast; 17.1% in the assay with NCI/ADR-RES ovarian; 14.5% in the assay with T-47D breast; 4.91% (active) with BT-549 breast. Moreover, the growth in the assay on MDA-MB-435 melanoma was 16.4%; in the assay on SW-620 colon, 22.2%; with MCF7 breast, 14%; in the assay on HCT-116 colon, 15.6%; with HCC-2998 colon it was 37.7%; with KM12 colon, 32.1%. In the assay on MDA-MB-468 breast, the growth is -29% (active).
For `CN1C(=O)N(C)C2SC(N/N=C/c3ccc(F)cc3)=NC21` (stereo not given), the growth in the assay with SR leukemia is 11.7%; with RPMI-8226 leukemia it was 77%; in the assay with OVCAR-8 ovarian, 66.8%; in the assay on OVCAR-5 ovarian, 77.9%; in the assay on OVCAR-4 ovarian, 77.2%; in the assay on SK-OV-3 ovarian, 61.8%. Also, the growth in the assay on IGROV1 ovarian was 46%; in the assay with OVCAR-3 ovarian it was -41.9% (active); with HS 578T breast, 33.5%; in the assay with NCI/ADR-RES ovarian, 13%; in the assay on T-47D breast it was 37.9%; in the assay on BT-549 breast it was 9.3% (active). The growth in the assay on MDA-MB-435 melanoma is -28.8% (active); in the assay with SW-620 colon, 30.1%; in the assay on MCF7 breast it was 21.6%; with HCT-116 colon, 24.9%; with HCC-2998 colon it was 69.8%; in the assay with KM12 colon, 28.2%. Besides, the growth in the assay on MDA-MB-468 breast was -12.3% (active).
Take `Cc1cccc(NC(=O)CSc2nc3ccc(F)cc3c(=O)n2-c2ccc(Cl)cc2)c1C`: the growth was 61.9% in the assay on SR leukemia; 88.1% in the assay with RPMI-8226 leukemia; 32.5% in the assay on OVCAR-8 ovarian; 90.3% in the assay on OVCAR-5 ovarian; 67.7% in the assay with OVCAR-4 ovarian; 56.8% in the assay on SK-OV-3 ovarian. Also, the growth in the assay with IGROV1 ovarian was 53%; in the assay with OVCAR-3 ovarian it was 93.9%; in the assay on HS 578T breast it was 25.7%; with NCI/ADR-RES ovarian, 56%; with T-47D breast it was 91.5%; in the assay with BT-549 breast it was 32%. For the same compound, the growth in the assay with MDA-MB-435 melanoma was 83.4%; in the assay with SW-620 colon it was 80.1%; with MCF7 breast it was 69.5%; in the assay with HCT-116 colon, 44.8%; in the assay with HCC-2998 colon it was 94.5%; in the assay on KM12 colon it was 88.8%. Further, the growth with MDA-MB-468 breast is 80.7%.
Turning to `Cc1cc(=O)oc2cc(OCCCCOc3ccc(/C=C/C(=O)Nc4cccc(Cl)c4)cc3)ccc12`, the growth was 55.1% in the assay with SR leukemia; 57.8% in the assay with RPMI-8226 leukemia; 49.7% with OVCAR-8 ovarian; 82.1% in the assay on OVCAR-5 ovarian; -30.5% (active) in the assay on OVCAR-4 ovarian; 119% with SK-OV-3 ovarian. The growth was 103% with IGROV1 ovarian; 27.6% with OVCAR-3 ovarian; 29.5% with HS 578T breast; 45.7% in the assay with NCI/ADR-RES ovarian; 24.5% with T-47D breast; 41% in the assay with BT-549 breast. Moreover, the growth in the assay on MDA-MB-435 melanoma was 64.2%; in the assay with SW-620 colon it was 61.9%; with MCF7 breast, 50.8%; in the assay with HCT-116 colon it was 79.7%; with HCC-2998 colon it was 94.2%; in the assay on KM12 colon it was 72.5%. Moreover, in the assay with MDA-MB-468 breast, the growth is 3.36% (active).
Consider `COc1ccc(OC)c(-c2cc(-c3c[nH]c4ccccc34)nc(N)c2C#N)c1`, for which the growth is 8.54% (active) in the assay with SR leukemia; 6.3% (active) in the assay with RPMI-8226 leukemia; 6.52% (active) in the assay with OVCAR-8 ovarian; 15.1% in the assay with OVCAR-5 ovarian; 22.9% in the assay on OVCAR-4 ovarian; 34.3% in the assay on SK-OV-3 ovarian. The growth in the assay on IGROV1 ovarian was 15.9%; in the assay with OVCAR-3 ovarian it was -23.5% (active); with HS 578T breast it was -16.5% (active); with NCI/ADR-RES ovarian, -34.1% (active); in the assay on T-47D breast, 0.648% (active); in the assay with BT-549 breast, -25.4% (active). In addition, the growth was -5.04% (active) with MDA-MB-435 melanoma; 6.61% (active) in the assay with SW-620 colon; 3.84% (active) in the assay on MCF7 breast; -45.8% (active) in the assay on HCT-116 colon; -37.1% (active) in the assay with HCC-2998 colon; -27.6% (active) with KM12 colon. The growth in the assay on MDA-MB-468 breast is -9.53% (active).
As to `COc1ccc(CN2[C@@H](C(=O)NCc3ccc(C(=O)NO)cc3)Cc3c([nH]c4ccccc34)[C@@H]2C2CC2)cc1`, the growth in the assay with SR leukemia is 15.2%; in the assay on RPMI-8226 leukemia it was 19.3%; with OVCAR-8 ovarian, 16.7%; in the assay on OVCAR-5 ovarian it was 11.5%; with OVCAR-4 ovarian, 35.6%; with SK-OV-3 ovarian, -24.8% (active). Moreover, the growth is 18.1% in the assay with IGROV1 ovarian; 10.5% with OVCAR-3 ovarian; -14.3% (active) in the assay on HS 578T breast; 69.9% in the assay on NCI/ADR-RES ovarian; 3.04% (active) in the assay on T-47D breast; 43.3% with BT-549 breast. The growth in the assay with MDA-MB-435 melanoma is -42.1% (active); in the assay with SW-620 colon it was -21.5% (active); in the assay with MCF7 breast it was 14.1%; with HCT-116 colon, 12.9%; in the assay with HCC-2998 colon, 25.1%; in the assay on KM12 colon, 20.3%.

The values are drawn from PubChem BioAssay (NCI).
